Hits are enriched below; roughly 10% of the tested compounds scored in any of these assays.
G9a block = inhibitors of human histone lysine methyltransferase G9a; Q96KQ7; G9a H3K9 monomethylation, AlphaScreen, 2 h; Potency, µM (doses to about 102 µM), hits mostly inhibitors; 8.8% of 350,000 active; AID 504332; also: nearly all actives have a fitted effect of over 75% in size
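Methyltransferase reactions run at room temperature for 2 h (20 nM enzyme, 500 nM biotin-H3K9 peptide, 20 uM SAM) after a 15 min compound preincubation; product detected by AlphaScreen beads and anti-H3K9me1 antibody.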
BAZ2B block = inhibitors of human BAZ2B bromodomain; Potency, µM (doses to about 114 µM), usual class: inhibitors; 4.4% of 360,000 active; AlphaScreen BAZ2B-H3K14Ac peptide displacement; also: nearly all actives have a fitted effect of over 60% in size
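Multi-concentration screen (max 110 uM) measuring displacement of acetylated histone H3 peptide from BAZ2B by AlphaScreen, using 50 nM protein, 50 nM peptide and 10 ug/mL streptavidin donor plus Ni-chelate acceptor beads.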
GLS inhibitor = inhibitors of human glutaminase (GLS) | GLS enzymatic activity, qHTS titration | O94925 | 0.21% of 410,000 active | Potency, µM (titrated, usually from 45.5 µM), most hits filed as inhibitors
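Human kidney-isoform GLS in 45 mM KH2PO4 pH 8.2, 0.02% Tween-20, with compound, started with 1mM L-Glutamine (added stock). Glutamate oxidase/HRP/Amplex red coupled fluorescence read at start and after 30 min at RT.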
HP1b chromo inh = inhibitors of HP1-beta chromodomain binding to methylated histone tails | 0.56% of 390,000 active | P83916 | AlphaScreen HP1-beta / biotin-H3K9me3 peptide binding | Potency, µM (titrated, usually from 114 µM), most hits filed as inhibitors; also: nearly all actives have a fitted effect of over 70% in size
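HP1-beta protein (50 nM final) preincubated 30 min at room temperature with biotinylated H3(1-18)K9me3 peptide (50 nM) in PBS pH 7.4, 0.01% Tween-20, then compound added for 30 min. AlphaScreen streptavidin donor/nickel chelate acceptor beads (10 ug/mL final), 30 min dark, luminescence read.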
JMJD2A Tudor = inhibitors of human JMJD2A Tudor domain | O75164 | AlphaScreen JMJD2A-Tudor / H3K4me3 peptide binding | Potency, µM (titrated, usually from 114 µM), actives largely listed as inhibitors | 4.4% of 390,000 active | AID 504339; also: nearly all actives have a fitted effect of over 50% in size
A number is an active result; – = inactive; ? = inconclusive; · = not tested or not shown; [ ] = remark or other dose. Calls follow the shape of the dose curve; as a rule, active = well fitted curve in the direction sought with a large enough effect; inconclusive = small, poorly fitted or top-dose-only effect, or another doubt; inactive = no such curve, though single readings can be large; an effect the other way counts as inactive or inconclusive.

SMILES	G9a block	BAZ2B block	GLS inhibitor	HP1b chromo inh	JMJD2A Tudor
Cc1ccc(-c2nnn(CC(=O)N(Cc3ccccc3)C(C(=O)NC3CCCC3)c3ccncc3)n2)o1 (stereo not given)	22µM	–	–	–	–
COc1ccc(NC(=O)C(C)N2C(=O)C3CC=C(Cl)CC3C2=O)cc1 (stereo not given)	–	–	–	–	–
CN(c1ccccc1)S(=O)(=O)c1ccc(C(=O)OCC(=O)NCc2cccs2)cc1	–	–	–	–	–
CCn1c2ccccc2c2cc(CN3CCN(Cc4ccccc4C)CC3)ccc21	1.8µM	56µM	–	?	5.6µM
CCOc1ccccc1NC(=O)C1CCN(S(=O)(=O)c2ccc(Br)cc2)CC1	–	–	–	–	–
COc1ccc(-n2c(COc3ccccc3)n[nH]c2=S)cc1	–[0.501 µM]	–	–	–	50µM
Nc1c(C(=O)c2ccccc2)sc2nsc(SCCN3CCCC3)c12	·	?	–	–	79.4µM
O=C(NC(=S)Nc1ccc(S(=O)(=O)Nc2nccs2)cc1)c1ccccc1	?	–	–	–	–
COc1ccc(CN2CC(=O)N(c3ccc(C)c(C)c3)C2=S)cc1OC	–	–	–	?	56µM
CN1CCS/C1=C\C=C1/SC(=S)N(CC(=O)O)C1=O	39.8µM	?	–	–	–
Cc1[nH]n(-c2ccccc2)c(=O)c1N=Nc1ccc(C(N)=O)cc1	·	–	–	–	–
Nc1cc(=O)[nH]c(SCC(=O)N2N=C(c3ccc(Cl)cc3)CC2c2ccco2)n1 (stereo not given)	?	?	–	–	–
O=C(/C=C/c1cccs1)NC(=S)Nc1ccccc1	·	31.6µM	–	–	?
Cc1cc(Nc2c(C)n(C)n(-c3ccccc3)c2=O)c2ccccc2n1	–	–	–	–	–
NNC(=O)Cn1c(-c2ccccn2)nc2ccccc21	–	–	–	–	–
COc1cccc(C(C)(O)c2nc(-c3ccoc3)cs2)c1 (stereo not given)	·	·	–	·	·
CC1CCC(NC(=O)c2nn(C)c3c2CSc2ccccc2-3)CC1 (stereo not given)	–	–	–	–	–
CCOC(=O)[C@]12CCCC=C1N(Cc1ccc(Cl)cc1Cl)C(=O)[C@H](CC(=O)N1CCN(C(=O)c3ccco3)CC1)C2	·	·	–	·	·
COc1ccc(-n2cccc2/C=C2\C(=N)N3N=C(c4ccco4)SC3=NC2=O)cc1	?	40µM	–	–	14µM
O=C(Nc1nnc(C(F)(F)F)s1)c1ccc(Br)s1	50.1µM	–	–	–	–
O=C(O)C/C(=C\c1cccc(NC(=O)c2ccccc2Cl)c1)c1nc2ccccc2s1	–[12.7 µM]	79µM	–	–	35µM
C/C(=N\Nc1nc2ccccc2[nH]1)c1ccccn1	–	20µM	·	·	·
CCn1c(=O)n(CC)c2cc(N3CCCC3)c(NC(=O)c3cccc(C)c3)cc21	28µM	50µM	–	–	?
CCc1ccc(/C=N/Nc2nn[nH]n2)cc1	10µM	?	–	–	?
COc1cccc(NC(=O)Cn2c(=O)oc3ccccc32)c1	–[12.7 µM]	–	–	–	–
SMILES	G9a block	BAZ2B block	GLS inhibitor	HP1b chromo inh	JMJD2A Tudor
Cc1ccc2sc(C)[n+](CCO)c2c1	28µM	·	?	–	–
CC(=O)N1CCC2(CC1)C/C(=N\NC(=S)Nc1ccccc1C)c1cc(O)ccc1O2	31.6µM	–	–	?	?
O=[N+]([O-])c1ccc(COc2cccc(CNc3ccc(Br)cc3)c2)cc1	45µM	–	–	–	–
Cc1nn(-c2ccccc2)c(N2CCCC2)c1/C=N/Nc1ccc(S(N)(=O)=O)cc1[N+](=O)[O-]	10µM	10µM	–	39.8µM	7.08µM
Nc1nc(NCc2ccco2)nc(NC2CCCCC2)c1[N+](=O)[O-]	–	–	–	–	–
COc1ccc(CNc2nc(-c3cccnc3)nn2S(C)(=O)=O)cc1	–	–	–	–	–
CCn1nnnc1NCc1ccc(SC)cc1	–	–	–	–	–
N#CC1=C(N)N2C(=C(C#N)C1c1cccc(Br)c1)Nc1ccccc12 (stereo not given)	10µM	–	–	–	–
CC(OCc1ccccc1)C(NC(=O)OC(C)(C)C)C(=O)NC1COC2CC(n3ccc(=O)[nH]c3=O)OC12 (stereo not given)	·	·	·	–	–
O=C(CSc1nc2cc(Cl)ccc2s1)c1ccco1	–	–	–	–	–
Cc1cc(N2CCCC2)ccc1/C=C1\NC(=S)N(C)C1=O	·	?	–	?	22µM
COc1ccc(C2Nc3ccccc3C(=O)N2Cc2ccccc2Cl)cc1COc1ccc(NC(C)=O)cc1 (stereo not given)	·	·	·	·	–
O=C(/C=C/c1ccccc1)Nc1scc(-c2ccccc2)c1C(=O)O	·	–	–	–	–
COc1ccc(-n2c(=O)c(-c3cc(F)cc(F)c3)nc3cnc(N(C)C)nc32)cc1	–[0.501 µM]	·	·	·	·
C[C@@H]1CN([C@H](C)CO)C(=O)CCCn2nncc2CO[C@H]1CN(C)Cc1ccc(C(F)(F)F)cc1	·	·	–	·	·
COc1ccc2c(c1)CSC(c1ccccc1)C2=O (stereo not given)	·	·	–	·	·
Cc1[nH]c2ccc(C(=O)NCCN3CCCCCC3)cc2c1C	50µM	–	–	–	?
COc1ccccc1/C=C(/C(=O)OCC(=O)Nc1cc(C)ccc1C)c1ccccc1	?	–	–	–	–
CC12CCC(C(=O)NCc3cccnc3)(OC1=O)C2(C)C (stereo not given)	–	–	–	–	–
O=C(CN1C(=O)C2(SCC(=O)N2c2cccc(Cl)c2)c2ccccc21)NCCc1ccccc1 (stereo not given)	–	–	–	–	–
COc1ccc2c(c1)-c1nc(/N=C/c3cccc(OC)c3O)sc1CC2	18µM	50µM	–	?	?
COc1ccc(C(=O)N2CCN(c3ccccc3Cl)CC2)cc1S(=O)(=O)NC1CC1	–[12.7 µM]	–	–	–	–
Cc1ccccc1Cn1c(=O)c2c(nc3n2CCCN3Cc2ccccc2)n(C)c1=O	·	·	11µM	?	?
O=C(COC(=O)CSc1ccc(Cl)cc1)Nc1ccc2[nH]c(=O)[nH]c2c1	·	·	–	–	–
Nc1nc(CN2CCN(Cc3ccccc3)CC2)nc(Nc2ccc3c(c2)OCCO3)n1	–[12.7 µM]	20µM	–	–	?
Cc1cccc(-n2c(O)c(C=NCc3ccccn3)c3ccccc3c2=O)c1	–	?	–	–	–
Cc1occc1-c1nnc(SCC(=O)c2ccc(Cl)cc2)n1CC1CCCO1 (stereo not given)	–[0.501 µM]	?	–	–	–

Compound activity: PubChem BioAssay, National Center for Advancing Translational Sciences (NCATS)
